This is an account of results in PubChem BioAssay.

Where “and” joins values, the source holds several entries; their conditions need not be identical. Equal entries are not always repeated.

This experiment in a line: survival rescue of mitochondrial mutant cells in low glucose, primary screen, MELAS cybrids, Rieske KO mouse fibroblasts, CellTiter-Glo (AID 1508586).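 Also: test concentration not given here; z relative to plate mean and SD of compound and empty wells.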 As to conditions: Rieske KO mouse fibroblast survival, CellTiter-Glo 72 h. (ATP-based viability assays read luminescence as a measure of living cells.)
For `CC(=O)OCC(=O)[C@]12N=C(C)O[C@@H]1C[C@H]1[C@@H]3CCC4=CC(=O)C=C[C@]4(C)[C@@H]3C(O)C[C@@]12C` (stereo not given in full), the z-score was -0.272. Take `O=C(C=Cc1ccc(O)c(O)c1)c1ccc(O)cc1O`: the z-score was -0.063. The compound `CC(C)=CCC[C@](C)(OC1OC(COC2OCC(O)C(O)C2O)C(O)C(O)C1O)C1CC[C@]2(C)[C@@H]1C(O)C[C@H]1[C@@]3(C)CCC(OC4OC(CO)C(O)C(O)C4O)C(C)(C)[C@@H]3CC[C@]12C` (stereo not given in full) gave a z-score of 0.0165. Under `COc1c(C)c2c(c(O)c1CC=C(C)CCC(=O)OCCN1CCOCC1)C(=O)OC2` stands -0.579; under `CC(=Cc1ccc(C(=O)O)cc1)c1ccc2c(c1)C(C)(C)CCC2(C)C`, -0.2.

With `Cc1ccc(C2OC(CO)C(O)C(O)C2O)cc1Cc1ccc(-c2ccc(F)cc2)s1` (stereo not given), the z-score turned out to be 0.478. For `CNCc1cc(-c2ccccc2F)n(S(=O)(=O)c2cccnc2)c1`, the z-score was 0.241. As for `OCC(CO)NC1C[C@@](O)(CO)C(O)C(O)C1O` (stereo not given in full), the z-score was -0.122. Turning to `COc1cc(C=CC(=O)N2CCN(CC(=O)N3CCCC3)CC2)cc(OC)c1OC`, the z-score was -0.0197. For `O=C(O)C1=CC(O)C(O)C(O)C1` (stereo not given), the z-score stood at 0.667.

On to `Cc1ccc(C(=O)NCCCCCC(=O)Nc2ccccc2N)cc1`, for which the z-score was -2. Turning to `O=C(Nc1cccc(Cl)c1)c1ccccn1`, the z-score is -0.326. On to `Cc1ccc(C(=O)N(CCCN)C(c2oc3cc(Cl)ccc3c(=O)c2Cc2ccccc2)C(C)C)cc1` (stereo not given), for which the z-score was determined as 0.0146. Consider `O=c1ncccn1C1OC(CO)C(O)C1O` (stereo not given), for which the z-score was -1.06.

For the compound `C=CC(C)(O)CCC1[C@@]2(C)CCCC(C)(C)C2CC[C@@]1(C)O` (stereo not given in full), the z-score is -0.0842. With `N#CCC(C1CCCC1)n1cc(-c2ncnc3[nH]ccc23)cn1` (stereo not given), the z-score was 0.0258 and -0.766. With `COc1cc(C(C)=O)ccc1O`, the z-score was -0.0762. Consider `Cc1[nH]c2ccccc2c1C1=C(NCCc2ccc(F)cc2)C(=O)N(C)C1=O`, for which the z-score turned out to be 1.08.

As to `CCN(CC)C(=O)C(C#N)=Cc1cc(O)c(O)c([N+](=O)[O-])c1`, the z-score is -0.169. `Cc1cccc(C)c1OCC(=O)NC(Cc1ccccc1)C(O)CC(Cc1ccccc1)NC(=O)C(C(C)C)N1CCCNC1=O` (stereo not given) gave a z-score of 0.0231. `N#CC1C[C@@H]2C[C@H]2N1C(=O)C(N)C12CC3CC(CC(O)(C3)C1)C2` (stereo not given in full): the z-score was found to be 0.586. Take `Cc1cc(C)nc(NS(=O)(=O)c2ccc(NC(=S)NC(=O)COc3ccc(Br)cc3Cl)cc2)n1`: the z-score was -3.08. In the case of `O=C(c1ccc(C=Cc2n[nH]c3ccccc23)cc1)N1CCNCC1`, the z-score is -1.76. Take `Nc1nc(CC(=O)Nc2ccc(CCNCC(O)c3ccccc3)cc2)cs1` (stereo not given): the z-score is -0.148.

On to `NC(=O)C(CCC(F)(F)F)N(Cc1ccc(-c2ncon2)cc1F)S(=O)(=O)c1ccc(Cl)cc1` (stereo not given), for which the z-score amounted to 0.74. In the case of `CC1(C)OC2C[C@H]3[C@@H]4CCC5=CC(=O)CC[C@]5(C)[C@]4(F)C(O)C[C@]3(C)[C@@]2(C(=O)CCl)O1` (stereo not given in full) it was -0.265; in that of `CC1(C)S[C@@H]2C(NC(=O)C(C(=O)O)c3ccccc3)C(=O)N2C1C(=O)O` (stereo not given in full), -0.157; in that of `O=C(O)C1=COC(OC2OC(CO)C(O)C(O)C2O)[C@@H]2C(CO)=CC[C@H]12` (stereo not given in full), 0.447.

In the case of `CC1=C(CC(=O)O)c2cc(F)ccc2C1=Cc1ccc(S(C)=O)cc1` (stereo not given), the z-score is 0.691.

`NC1=N[C@@]2(c3cc(NC(=O)c4ccc(F)cn4)ccc3F)COC[C@@H]2CS1` registered a z-score of 0.113. `OCC1OC(Oc2ccc(O)cc2)C(O)C(O)C1O` (stereo not given) returned a z-score of 0.468. Regarding `CCC1OC(=O)CC(O)C(C)C(O[C@H]2OC(C)C(O[C@H]3C[C@@](C)(O)C(O)C(C)O3)C(N(C)C)C2O)C(CC=O)CC(C)C(=O)C=CC(C)=CC1COC1OC(C)C(O)C(OC)C1OC` (stereo not given in full), the z-score is -0.134. As for `C[C@]12CC[C@H]3c4ccc(O)cc4CC[C@H]3[C@@H]1CCC2OC(=O)CCC1CCCC1` (stereo not given in full), the z-score is -0.155.

For `CNC1CN(c2ccc3c(=O)c(C(=O)O)cn(-c4nccs4)c3n2)CC1OC` (stereo not given), the z-score is -1.95.

With `COc1cc(CCC(C)=O)ccc1O`, the z-score was -0.0455. Take `N#CC(=Cc1ccc(O)c(O)c1)C(=O)NCc1ccccc1`: the z-score turned out to be 0.15. Take `C#C[C@@]1(O)CC[C@H]2[C@@H]3CCc4cc(OC)ccc4[C@@H]3CC[C@@]21C`: the z-score stood at 0.814. With `CCNC(=O)Nc1ccc(-c2nc3c(c(N4CCOCC4C)n2)CCN(C2COC2)C3)cc1` (stereo not given), the z-score is -0.834.

For the compound `CC1(C)S[C@H]2C(NC(=O)C(N)c3ccc(O)cc3)C(=O)N2C1C(=O)O` (stereo not given in full), the z-score is -0.0136. Regarding `CC(C)c1onc(-c2c(Cl)cccc2Cl)c1COc1ccc(C=Cc2cccc(C(=O)O)c2)c(Cl)c1`, the z-score is -0.609.
